Measured values as given in the supplement of paper PMC11732987, “Enantioselective OTUD7B fragment discovery through chemoproteomics screening and high-throughput optimisation” (Communications Chemistry, 2025).

What was measured:
Test in all cases: log2 ratio of Biotin-Ahx-Ub-VS probe labelling (fragment/DMSO); higher = less target engagement (more negative = stronger competition), active = hit call of the paper (q ≤ 0.05, log2 ratio ≤ -1)
Details in all cases: compound concentration: 200 uM; treatment time: 3 h
USP34 = USP34 (UniProt Q70CQ2)
Summary of the method: (§1)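 Each value is an average log2 ratio of fragment to vehicle, tested by unpaired t-test. The underlying Spectronaut label-free quantities were global-median-normalised, and only proteins with ≥2 unique peptides were included. Triplicate HEK293T lysate samples (495 µg) were exposed to fragment at 200 µM or vehicle for 3 h, then to Biotin-Ahx-Ub-VS at 0.5 µM final for 1 h, before NeutrAvidin enrichment of labelled DUBs, LysC and trypsin digestion, and diaPASEF LC-MS/MS.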

USP36 = target: T1, USP36 (UniProt Q9P275)
T1 sequence (whole entry): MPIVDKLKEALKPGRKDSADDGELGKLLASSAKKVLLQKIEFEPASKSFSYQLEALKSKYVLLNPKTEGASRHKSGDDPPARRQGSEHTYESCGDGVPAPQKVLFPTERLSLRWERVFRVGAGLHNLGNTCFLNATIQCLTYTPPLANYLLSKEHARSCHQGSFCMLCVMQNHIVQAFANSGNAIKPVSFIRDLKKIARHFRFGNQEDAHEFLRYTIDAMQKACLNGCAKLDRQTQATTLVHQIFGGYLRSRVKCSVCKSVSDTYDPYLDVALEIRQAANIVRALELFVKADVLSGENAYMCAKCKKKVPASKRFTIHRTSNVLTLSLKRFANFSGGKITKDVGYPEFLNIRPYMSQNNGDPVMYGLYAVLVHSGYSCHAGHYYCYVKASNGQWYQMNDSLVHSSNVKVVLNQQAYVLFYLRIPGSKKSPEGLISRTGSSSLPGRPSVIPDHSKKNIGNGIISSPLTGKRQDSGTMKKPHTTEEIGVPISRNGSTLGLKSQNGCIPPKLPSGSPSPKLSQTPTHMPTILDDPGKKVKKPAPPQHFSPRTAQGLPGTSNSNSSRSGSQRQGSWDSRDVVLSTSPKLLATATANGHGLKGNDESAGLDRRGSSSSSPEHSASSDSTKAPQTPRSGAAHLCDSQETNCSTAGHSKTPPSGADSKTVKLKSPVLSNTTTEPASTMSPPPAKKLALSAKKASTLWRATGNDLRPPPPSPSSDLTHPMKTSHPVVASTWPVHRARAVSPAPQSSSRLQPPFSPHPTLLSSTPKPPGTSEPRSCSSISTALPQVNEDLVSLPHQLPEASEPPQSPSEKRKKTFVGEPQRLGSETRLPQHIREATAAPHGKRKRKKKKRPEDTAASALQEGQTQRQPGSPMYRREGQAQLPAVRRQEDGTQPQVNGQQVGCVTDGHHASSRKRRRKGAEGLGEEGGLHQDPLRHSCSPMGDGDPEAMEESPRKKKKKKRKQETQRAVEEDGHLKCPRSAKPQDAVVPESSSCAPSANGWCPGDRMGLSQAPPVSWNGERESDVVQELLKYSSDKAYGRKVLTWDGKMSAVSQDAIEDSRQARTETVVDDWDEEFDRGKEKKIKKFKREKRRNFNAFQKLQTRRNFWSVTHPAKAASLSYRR
Summary of the method: as §1

USP38 = target: T2, USP38 (UniProt Q8NB14)
T2 sequence (whole entry): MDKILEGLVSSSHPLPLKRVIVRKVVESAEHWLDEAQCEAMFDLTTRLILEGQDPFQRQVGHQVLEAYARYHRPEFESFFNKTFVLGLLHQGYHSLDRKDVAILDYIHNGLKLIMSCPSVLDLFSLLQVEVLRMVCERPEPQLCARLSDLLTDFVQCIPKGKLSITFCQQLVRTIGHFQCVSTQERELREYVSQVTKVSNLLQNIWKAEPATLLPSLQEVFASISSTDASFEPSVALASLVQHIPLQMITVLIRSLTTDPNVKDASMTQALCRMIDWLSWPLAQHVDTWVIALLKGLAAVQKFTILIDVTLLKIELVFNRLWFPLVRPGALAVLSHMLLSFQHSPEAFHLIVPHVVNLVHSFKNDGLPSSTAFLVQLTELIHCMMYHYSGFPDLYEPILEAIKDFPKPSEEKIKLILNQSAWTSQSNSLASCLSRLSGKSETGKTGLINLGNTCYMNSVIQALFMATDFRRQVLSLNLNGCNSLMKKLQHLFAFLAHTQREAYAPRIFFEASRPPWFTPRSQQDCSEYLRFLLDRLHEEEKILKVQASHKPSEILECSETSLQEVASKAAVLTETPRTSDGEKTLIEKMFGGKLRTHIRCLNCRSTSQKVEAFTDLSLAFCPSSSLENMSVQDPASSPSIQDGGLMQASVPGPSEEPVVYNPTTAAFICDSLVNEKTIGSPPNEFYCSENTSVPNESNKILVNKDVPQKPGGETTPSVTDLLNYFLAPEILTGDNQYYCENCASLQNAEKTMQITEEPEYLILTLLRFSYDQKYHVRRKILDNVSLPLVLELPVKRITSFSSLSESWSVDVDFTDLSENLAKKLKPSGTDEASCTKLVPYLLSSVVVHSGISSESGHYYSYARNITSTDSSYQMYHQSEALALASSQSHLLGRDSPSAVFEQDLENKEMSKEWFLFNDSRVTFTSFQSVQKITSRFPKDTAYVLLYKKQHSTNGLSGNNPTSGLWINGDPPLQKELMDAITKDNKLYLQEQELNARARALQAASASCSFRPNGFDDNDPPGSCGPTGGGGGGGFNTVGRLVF
Summary of the method: as §1

USP39 = target: T3, USP39 (UniProt Q53GS9)
T3 sequence (whole entry): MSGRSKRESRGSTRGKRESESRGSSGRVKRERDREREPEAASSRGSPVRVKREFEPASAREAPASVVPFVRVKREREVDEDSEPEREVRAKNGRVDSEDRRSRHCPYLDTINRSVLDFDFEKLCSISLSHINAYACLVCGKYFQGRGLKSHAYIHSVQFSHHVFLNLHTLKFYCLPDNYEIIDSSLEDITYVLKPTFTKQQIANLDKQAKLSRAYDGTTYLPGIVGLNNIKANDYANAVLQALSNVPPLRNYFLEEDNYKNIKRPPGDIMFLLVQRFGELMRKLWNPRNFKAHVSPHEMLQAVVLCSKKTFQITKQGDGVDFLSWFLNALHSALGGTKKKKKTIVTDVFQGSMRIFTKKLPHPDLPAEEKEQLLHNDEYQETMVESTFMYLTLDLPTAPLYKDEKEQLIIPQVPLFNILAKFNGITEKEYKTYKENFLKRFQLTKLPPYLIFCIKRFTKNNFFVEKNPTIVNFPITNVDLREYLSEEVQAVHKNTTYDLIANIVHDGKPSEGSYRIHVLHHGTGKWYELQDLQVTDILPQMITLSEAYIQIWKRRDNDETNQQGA
Summary of the method: as §1

USP4 = target: T4, USP4 (UniProt Q13107)
T4 sequence (whole entry): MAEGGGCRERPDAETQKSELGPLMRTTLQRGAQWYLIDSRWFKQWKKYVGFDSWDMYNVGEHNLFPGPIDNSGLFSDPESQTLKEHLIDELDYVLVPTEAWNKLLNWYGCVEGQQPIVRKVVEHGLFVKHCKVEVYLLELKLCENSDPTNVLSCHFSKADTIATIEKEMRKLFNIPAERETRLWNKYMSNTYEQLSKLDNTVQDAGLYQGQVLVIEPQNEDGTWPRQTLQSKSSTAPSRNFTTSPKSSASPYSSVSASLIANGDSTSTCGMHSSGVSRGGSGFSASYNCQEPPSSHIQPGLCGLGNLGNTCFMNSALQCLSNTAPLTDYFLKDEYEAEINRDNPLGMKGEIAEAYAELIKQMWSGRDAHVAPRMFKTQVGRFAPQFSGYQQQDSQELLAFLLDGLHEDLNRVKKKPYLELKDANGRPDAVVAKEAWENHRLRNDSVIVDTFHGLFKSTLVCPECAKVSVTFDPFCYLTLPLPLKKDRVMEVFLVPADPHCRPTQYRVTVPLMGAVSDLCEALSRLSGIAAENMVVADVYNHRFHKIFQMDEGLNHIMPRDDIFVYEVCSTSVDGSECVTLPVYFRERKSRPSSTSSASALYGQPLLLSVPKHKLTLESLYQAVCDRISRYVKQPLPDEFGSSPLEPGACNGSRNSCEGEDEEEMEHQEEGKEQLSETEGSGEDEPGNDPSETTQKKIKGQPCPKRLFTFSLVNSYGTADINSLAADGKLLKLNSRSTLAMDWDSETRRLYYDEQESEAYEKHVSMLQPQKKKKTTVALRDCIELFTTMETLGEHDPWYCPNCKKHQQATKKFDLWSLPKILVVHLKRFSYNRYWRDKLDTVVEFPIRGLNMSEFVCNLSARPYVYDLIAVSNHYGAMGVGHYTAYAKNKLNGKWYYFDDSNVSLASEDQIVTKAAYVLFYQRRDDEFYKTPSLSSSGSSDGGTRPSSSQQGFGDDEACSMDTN
Summary of the method: as §1

Measured: log2 ratio of Biotin-Ahx-Ub-VS probe labelling

USP34, sequence (Q70CQ2 whole entry, the tested form may be a part): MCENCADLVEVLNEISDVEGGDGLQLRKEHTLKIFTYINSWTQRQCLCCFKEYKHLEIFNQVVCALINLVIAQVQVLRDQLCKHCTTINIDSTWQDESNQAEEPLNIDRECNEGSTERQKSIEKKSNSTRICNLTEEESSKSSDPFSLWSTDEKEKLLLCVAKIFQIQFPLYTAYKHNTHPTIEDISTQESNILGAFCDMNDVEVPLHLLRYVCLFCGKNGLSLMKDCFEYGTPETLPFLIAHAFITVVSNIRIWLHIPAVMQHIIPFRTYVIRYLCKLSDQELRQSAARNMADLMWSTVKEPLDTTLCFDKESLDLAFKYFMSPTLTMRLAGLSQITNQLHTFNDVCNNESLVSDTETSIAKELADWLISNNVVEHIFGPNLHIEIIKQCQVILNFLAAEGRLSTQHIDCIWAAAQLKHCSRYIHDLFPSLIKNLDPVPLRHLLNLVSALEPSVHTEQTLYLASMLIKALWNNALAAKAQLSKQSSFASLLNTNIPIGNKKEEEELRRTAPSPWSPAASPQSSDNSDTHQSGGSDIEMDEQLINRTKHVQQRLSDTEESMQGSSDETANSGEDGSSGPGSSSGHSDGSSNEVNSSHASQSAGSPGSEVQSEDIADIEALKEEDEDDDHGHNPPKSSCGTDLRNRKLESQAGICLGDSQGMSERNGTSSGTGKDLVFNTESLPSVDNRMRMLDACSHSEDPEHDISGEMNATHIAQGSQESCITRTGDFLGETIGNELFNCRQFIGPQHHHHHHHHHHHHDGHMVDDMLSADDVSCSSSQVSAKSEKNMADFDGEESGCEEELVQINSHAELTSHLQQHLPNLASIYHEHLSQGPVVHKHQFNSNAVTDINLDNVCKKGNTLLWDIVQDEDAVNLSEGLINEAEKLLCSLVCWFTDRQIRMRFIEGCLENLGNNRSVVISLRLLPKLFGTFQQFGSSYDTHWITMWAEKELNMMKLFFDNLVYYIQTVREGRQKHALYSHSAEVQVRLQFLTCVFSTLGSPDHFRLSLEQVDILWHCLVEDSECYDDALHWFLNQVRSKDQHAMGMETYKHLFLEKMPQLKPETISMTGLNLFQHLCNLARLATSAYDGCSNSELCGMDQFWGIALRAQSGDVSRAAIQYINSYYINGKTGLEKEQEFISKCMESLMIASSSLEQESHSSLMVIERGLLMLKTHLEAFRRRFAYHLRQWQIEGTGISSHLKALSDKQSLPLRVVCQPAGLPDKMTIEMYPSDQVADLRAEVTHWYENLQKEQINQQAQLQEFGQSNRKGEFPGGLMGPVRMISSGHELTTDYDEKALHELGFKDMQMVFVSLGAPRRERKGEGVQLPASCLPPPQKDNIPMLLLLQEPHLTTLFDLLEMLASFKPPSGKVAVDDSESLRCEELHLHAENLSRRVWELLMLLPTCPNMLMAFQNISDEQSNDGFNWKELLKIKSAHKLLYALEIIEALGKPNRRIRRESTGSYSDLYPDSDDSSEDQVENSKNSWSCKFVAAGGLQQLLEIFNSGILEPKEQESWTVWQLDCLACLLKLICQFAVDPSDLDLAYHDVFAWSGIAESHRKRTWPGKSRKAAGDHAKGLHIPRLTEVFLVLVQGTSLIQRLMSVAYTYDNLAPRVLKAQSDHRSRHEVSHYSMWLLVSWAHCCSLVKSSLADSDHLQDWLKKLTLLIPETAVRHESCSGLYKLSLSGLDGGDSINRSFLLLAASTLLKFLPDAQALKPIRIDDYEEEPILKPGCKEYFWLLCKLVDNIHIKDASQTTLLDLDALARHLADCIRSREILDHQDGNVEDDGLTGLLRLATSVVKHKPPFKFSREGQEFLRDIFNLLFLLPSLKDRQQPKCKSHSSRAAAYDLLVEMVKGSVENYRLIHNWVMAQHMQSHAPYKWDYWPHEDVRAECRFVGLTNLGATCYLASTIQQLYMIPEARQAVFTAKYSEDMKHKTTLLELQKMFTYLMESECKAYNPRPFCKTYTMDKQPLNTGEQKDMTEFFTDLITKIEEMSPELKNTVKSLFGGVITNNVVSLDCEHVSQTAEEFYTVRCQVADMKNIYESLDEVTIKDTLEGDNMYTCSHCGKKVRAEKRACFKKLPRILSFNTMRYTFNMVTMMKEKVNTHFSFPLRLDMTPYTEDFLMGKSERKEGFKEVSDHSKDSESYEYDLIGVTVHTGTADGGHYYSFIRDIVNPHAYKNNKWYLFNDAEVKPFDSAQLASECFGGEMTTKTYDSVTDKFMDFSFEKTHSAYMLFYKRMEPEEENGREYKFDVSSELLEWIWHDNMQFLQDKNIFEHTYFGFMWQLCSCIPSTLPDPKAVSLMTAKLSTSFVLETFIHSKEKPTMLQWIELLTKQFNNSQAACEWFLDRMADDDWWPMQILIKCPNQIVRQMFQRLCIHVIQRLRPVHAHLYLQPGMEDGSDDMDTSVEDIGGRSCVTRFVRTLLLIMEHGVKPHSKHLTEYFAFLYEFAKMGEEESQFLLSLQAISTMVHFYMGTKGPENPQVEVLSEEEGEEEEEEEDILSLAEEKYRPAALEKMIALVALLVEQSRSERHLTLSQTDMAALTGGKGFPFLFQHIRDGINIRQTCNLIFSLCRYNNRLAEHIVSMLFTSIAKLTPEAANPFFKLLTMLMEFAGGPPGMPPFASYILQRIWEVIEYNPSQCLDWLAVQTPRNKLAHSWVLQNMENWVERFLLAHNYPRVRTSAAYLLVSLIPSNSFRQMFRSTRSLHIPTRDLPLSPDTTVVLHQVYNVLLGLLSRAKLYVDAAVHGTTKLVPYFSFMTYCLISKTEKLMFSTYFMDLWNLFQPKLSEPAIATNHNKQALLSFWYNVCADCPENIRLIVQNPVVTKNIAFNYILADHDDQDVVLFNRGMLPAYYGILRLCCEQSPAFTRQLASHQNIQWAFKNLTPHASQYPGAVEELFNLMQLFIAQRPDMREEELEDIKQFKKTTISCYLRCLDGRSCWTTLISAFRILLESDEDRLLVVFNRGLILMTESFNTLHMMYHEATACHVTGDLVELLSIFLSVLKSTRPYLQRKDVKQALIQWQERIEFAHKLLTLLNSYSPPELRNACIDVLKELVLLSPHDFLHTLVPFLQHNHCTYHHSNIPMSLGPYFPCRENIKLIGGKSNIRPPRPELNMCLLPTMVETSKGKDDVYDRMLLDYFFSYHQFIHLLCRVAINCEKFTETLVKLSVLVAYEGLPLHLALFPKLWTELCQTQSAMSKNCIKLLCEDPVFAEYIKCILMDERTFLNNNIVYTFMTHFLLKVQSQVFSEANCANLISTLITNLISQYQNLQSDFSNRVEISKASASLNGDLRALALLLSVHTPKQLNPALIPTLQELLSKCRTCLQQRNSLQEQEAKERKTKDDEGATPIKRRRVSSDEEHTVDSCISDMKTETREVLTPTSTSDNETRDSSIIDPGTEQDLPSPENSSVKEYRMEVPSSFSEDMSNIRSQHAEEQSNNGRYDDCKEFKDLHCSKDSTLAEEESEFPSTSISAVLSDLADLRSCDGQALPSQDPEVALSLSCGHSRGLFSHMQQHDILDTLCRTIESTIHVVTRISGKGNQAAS

COCC1C=CCCN1C(=O)CCl (stereo not given)
inactive: USP34 -0.0902 | USP36 -0.00282 | USP38 -0.157 | USP39 -0.196 | USP4 -0.211
